Test results reported in PubChem BioAssay (NCATS).
Residues, ends and D or L forms follow the SMILES beside them. *: point of attachment. Cbz = O=C(OCc1ccccc1)*

Assay: qHTS profiling of the MIPE4 collection as inhibitors of Plasmodium falciparum (DD2) proliferation (AID 743345)
Conditions: P. falciparum Dd2 in erythrocytes, SYBR Green DNA, 72 h; at 28.5 µM (top of the series) unless noted
How it was run: (§1)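 Erythrocytes infected with P. falciparum (0.3% parasitemia, 2.5% hematocrit) incubated with compounds 72 h at 37 C, 5% CO2. Lysis with saponin/Triton buffer containing SYBR Green I, overnight at room temperature in the dark; DNA fluorescence (485/535 nm) normalised to 0.29 uM artemisinin and DMSO.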

| Compound | parasite growth remaining, % of DMSO control (lower = more inhibition) [%] |
| --- | --- |
| COc1cc(OC)c(C=CS(=O)(=O)Cc2ccc(OC)c(NCC(=O)O)c2)c(OC)c1 | 82.7 |
| Cc1ccc(-n2[nH]c(C)c(N=Nc3cccc(-c4cccc(C(=O)O)c4)c3O)c2=O)cc1C | 92.5 |
| CN1CCCN(C(=O)c2cccc(-c3ccc(C=C4C(=O)Nc5ccc(Cl)cc54)o3)c2)CC1 | 5.68 |
| O=C1c2c(O)cccc2[C@@H]([C@@H]2O[C@H](CO)[C@@H](O)[C@H](O)[C@H]2O)c2cc(CO)cc(O)c21 | 95.6 |
| CCCNS(=O)(=O)Nc1ncnc(OCCOc2ncc(Br)cn2)c1-c1ccc(Br)cc1 | 99.9 |
| CN(CC(=O)N(Cc1ccc(C2CCCCC2)cc1)c1ccc(C(=O)O)c(O)c1)S(=O)(=O)c1c(F)c(F)c(F)c(F)c1F | 95.9 |
| CS(=O)(=O)N1CCc2c(-c3cnc(N)nc3)nc(N3CCOCC3)nc21 | 9.76 |
| Cn1cnc(=N)c2[nH]cnc21 | 6.87 |
| C[C@@H]1CC[C@@]2(OC1)OC1CC3C4CC=C5CC(O)CCC5(C)C4CCC3(C)C1[C@@H]2C (some centres not stated) | 97.8 |
| N#Cc1c(C2CCNCC2)cc(-c2c(O)cccc2OCC2CC2)nc1N | 12.3 |
| NC(=NCCCCCCN=C(N)N=C(N)Nc1ccc(Cl)cc1)N=C(N)Nc1ccc(Cl)cc1 | 6.46 |
| COc1cc(O)c2c(c1)C1OC1C[C@H](O)[C@H](O)C(=O)C=CC[C@H](C)OC2=O (some centres not stated) | 10.6 |
| C[C@H]1COc2c(N3CCN(C)CC3)c(F)cc3c(=O)c(C(=O)O)cn1c23 | 69.9 |
| CC(C)n1cnc2c(NCCc3ccc(O)cc3)nc(-c3csc4ccccc34)nc21 | 9.54 |
| N#Cc1c(NC(=O)c2cccc3ccccc23)sc2c1CCCC2 | 81.7 |
| CN1C(C(=O)Nc2ccccn2)=C(O)c2sc(Cl)cc2S1(=O)=O | 86.4 |
| COc1ccc(Nc2nccc(NCCO)n2)cc1 | 94.8 |
| NC[C@H]1O[C@H](O[C@H]2[C@@H](O)[C@@H](O[C@H]3O[C@H](CO)[C@@H](O)[C@H](N)[C@@H]3O)[C@H](N)C[C@@H]2N)[C@H](N)C[C@H]1O | 92.9 |
| CC(Oc1ccc(O)cc1)(P(=O)(O)O)P(=O)(O)O | 101 |

Assay: qHTS profiling of the MIPE4 collection as inhibitors of Plasmodium falciparum (DD2) proliferation (Rep 2) (AID 743346)
Conditions: P. falciparum Dd2 in erythrocytes, SYBR Green DNA, 72 h; at 28.5 µM (top of the series) unless noted
How it was run: as §1

| Compound | parasite growth, % of control (lower = inhibition) |
| --- | --- |
| CC1(C)[C@H](O[C@H]2O[C@H](C(=O)O)[C@@H](O)[C@H](O)[C@H]2O[C@@H]2O[C@H](C(=O)O)[C@@H](O)[C@H](O)[C@H]2O)CC[C@@]2(C)[C@H]1CC[C@]1(C)[C@H]2C(=O)C=C2[C@H]3C[C@@](C)(C(=O)O)CC[C@]3(C)CC[C@]21C | 85.7% |
| C=C[C@@H]1CN2CCC1C[C@H]2[C@H](O)c1ccnc2ccc(OC)cc12 (some centres not stated) | 15.1% |
| Cn1cc(C=CC(=O)c2cccc(F)c2)cc1C=CC(=O)NO | 56.3% |
| C=C1C(=O)O[C@H]2[C@@H]1CCC(C)=CCC[C@@]1(C)O[C@@H]21 | 37.7% |
| CCN(CC)CCNC(=O)c1c(C)[nH]c(C=C2C(=O)Nc3ccc(F)cc32)c1C | 16% [at 57.5 µM] |
| CCc1c(O)cc(O)c(C(=O)c2ccc(OCCN3CCOCC3)c(OC)c2)c1CC(=O)N(CCOC)CCOC | 11.6% |
| C=CCNc1c(O)cc2c(O)c1C[C@@H](C)C[C@H](OC)[C@@H](O)[C@@H](C)C=C(C)[C@H](OC(N)=O)[C@@H](OC)C=CC=C(C)C(=O)N2 | 11.1% |
| O=C(O)C[C@H](O)C[C@H](O)C=Cc1c(C2CC2)nc2ccccc2c1-c1ccc(F)cc1 | 67% |
| Cc1ccc(O)c(C(CCN(C(C)C)C(C)C)c2ccccc2)c1 (configuration not stated) | 10.4% |
| COc1cc(C[C@@H](CO)[C@H](CO)Cc2ccc(O)c(OC)c2)ccc1O | 80.4% |
| COC[C@H](NC(=O)c1cnc(C)s1)C(=O)N[C@@H](COC)C(=O)N[C@@H](Cc1ccccc1)C(=O)[C@@]1(C)CO1 | 12.2% |
| CC(C)N(CC[C@H](c1ccccc1)c1cc(CO)ccc1O)C(C)C | 26.5% |
| Cc1cc(-c2nnc3n2CCCCC3)c(C)n1-c1ccccc1 | 26.6% |
| N#CC(=Cc1ccc(O)c(O)c1)C(=O)NCc1ccccc1 | 51.8% |
| CC(C)C[C@@H](C=O)NC(=O)[C@H](CC(C)C)NC(=O)[C@H](CC(C)C)NC(=O)OCc1ccccc1 (Cbz-Leu-Leu-Leu-aldehyde) | 8.46% |
| CCOc1cc2ncc(C#N)c(Nc3ccc(OCc4ccccn4)c(Cl)c3)c2cc1NC(=O)C=CCN(C)C | 12.3% |
| CC(=O)N1CCN(c2ccc(OCc3nn(C)c(C)c3-c3cccc4c(CCCOc5cccc6ccccc56)c(C(=O)O)n(Cc5cccnc5)c34)cc2)CC1 | 10.7% |
| COc1cc(OC)c(C=CS(=O)(=O)Cc2ccc(OC)c(NCC(=O)O)c2)c(OC)c1 | 77.6% |
| Cc1ccc(-n2[nH]c(C)c(N=Nc3cccc(-c4cccc(C(=O)O)c4)c3O)c2=O)cc1C | 72.1% |

| Compound | parasite growth, % of control (lower = inhibition) |
| --- | --- |
| CN1CCCN(C(=O)c2cccc(-c3ccc(C=C4C(=O)Nc5ccc(Cl)cc54)o3)c2)CC1 | 6.52% |
| O=C1c2c(O)cccc2[C@@H]([C@@H]2O[C@H](CO)[C@@H](O)[C@H](O)[C@H]2O)c2cc(CO)cc(O)c21 | 80.5% |
| CCCNS(=O)(=O)Nc1ncnc(OCCOc2ncc(Br)cn2)c1-c1ccc(Br)cc1 | 82.3% |
| CN(CC(=O)N(Cc1ccc(C2CCCCC2)cc1)c1ccc(C(=O)O)c(O)c1)S(=O)(=O)c1c(F)c(F)c(F)c(F)c1F | 53.5% |
| CS(=O)(=O)N1CCc2c(-c3cnc(N)nc3)nc(N3CCOCC3)nc21 | 6.07% |
| Cn1cnc(=N)c2[nH]cnc21 | 7.19% |
| C[C@@H]1CC[C@@]2(OC1)OC1CC3C4CC=C5CC(O)CCC5(C)C4CCC3(C)C1[C@@H]2C (some centres not stated) | 64.4% |
| N#Cc1c(C2CCNCC2)cc(-c2c(O)cccc2OCC2CC2)nc1N | 15.7% |
| NC(=NCCCCCCN=C(N)N=C(N)Nc1ccc(Cl)cc1)N=C(N)Nc1ccc(Cl)cc1 | 22% |
| COc1cc(O)c2c(c1)C1OC1C[C@H](O)[C@H](O)C(=O)C=CC[C@H](C)OC2=O (some centres not stated) | 6.84% |
| C[C@H]1COc2c(N3CCN(C)CC3)c(F)cc3c(=O)c(C(=O)O)cn1c23 | 49.2% |
| CC[C@H]1OC(=O)[C@H](C)[C@@H](O[C@H]2C[C@@](C)(OC)[C@@H](O)[C@H](C)O2)[C@H](C)[C@@H](O[C@@H]2O[C@@H](C)C[C@H](N(C)C)[C@@H]2O)[C@](C)(O)C[C@@H](C)C(=O)[C@H](C)[C@@H](O)[C@]1(C)O | 47.1% |
| CC(C)n1cnc2c(NCCc3ccc(O)cc3)nc(-c3csc4ccccc34)nc21 | 13.2% |
| N#Cc1c(NC(=O)c2cccc3ccccc23)sc2c1CCCC2 | 90% |
| CN1C(C(=O)Nc2ccccn2)=C(O)c2sc(Cl)cc2S1(=O)=O | 50.9% |
| COc1ccc(Nc2nccc(NCCO)n2)cc1 | 83.3% |
| COc1cc([C@@H]2c3cc4c(cc3[C@H](O)[C@H]3COC(=O)[C@@H]23)OCO4)cc(OC)c1OC | 29.1% |
| NC[C@H]1O[C@H](O[C@H]2[C@@H](O)[C@@H](O[C@H]3O[C@H](CO)[C@@H](O)[C@H](N)[C@@H]3O)[C@H](N)C[C@@H]2N)[C@H](N)C[C@H]1O | 78% |
| CC(Oc1ccc(O)cc1)(P(=O)(O)O)P(=O)(O)O | 64.2% |
